In the OligoGym collection:

molecular target: GALT; experiment: pooled miR-30 sensor sort-seq; sequence = guide strand; settings: shRNA

Going from TGAGCAAGCATTTCGTAGCCAA to TATCTGGCAGGAAACTGCTGGC, the sensor-assay potency score (higher = more potent) falls from -0.524 to -0.854.

Sequence TAGCAGGGGCTCTCCATGCTGA has a sensor-assay potency score (higher = more potent) of -0.945.

molecular target: GAPDH; experiment: as above; settings: shRNA

Compared with ATTGATGACAAGCTTCCCGTTC, TTGGCAGGTTTTTCTAGACGGC is lower in sensor-assay potency score (higher = more potent): -0.354 for the first, -0.926 for the second.

Compared with TATTGGAACATGTAAACCATGT, TTGACAAAGTGGTCGTTGAGGG is higher in sensor-assay potency score (higher = more potent): -0.597 for the first, -0.52 for the second.

First: AACATGTAAACCATGTAGTTGA
Second: TGGAACATGTAAACCATGTAGT
The sensor-assay potency score (higher = more potent) of the first is higher: -0.65 for the first, -0.878 for the second.

First: TGAGCTTGACAAAGTGGTCGTT
Second: TTGCTGTAGCCAAATTCGTTGT
The sensor-assay potency score (higher = more potent) of the first is higher: 0.19 for the first, -1.2 for the second.

Going from TTGATGACAAGCTTCCCGTTCT to TTGTCATGGATGACCTTGGCCA, the sensor-assay potency score (higher = more potent) falls from 0.0762 to -0.37.

Compared with TTGAGGTCAATGAAGGGGTCAT, ATATTGGAACATGTAAACCATG is lower in sensor-assay potency score (higher = more potent): -0.473 for the first, -1.54 for the second.

Going from TGTTGTCATACTTCTCATGGTT to TTCTCAGCCTTGACGGTGCCAT, the sensor-assay potency score (higher = more potent) falls from 0.0358 to -0.93.

First: ATGAGCTTGACAAAGTGGTCGT
Second: ATTTCCATTGATGACAAGCTTC
The sensor-assay potency score (higher = more potent) of the first is higher: 0.0447 for the first, -1.07 for the second.

Going from TTGATGGCAACAATATCCACTT to TAGTTGAGGTCAATGAAGGGGT, the sensor-assay potency score (higher = more potent) rises from -0.344 to -0.233.

Going from ATTGATGGCAACAATATCCACT to TTGGAACATGTAAACCATGTAG, the sensor-assay potency score (higher = more potent) rises from -0.562 to -0.273.

Compared with AATTCGTTGTCATACCAGGAAA, TCGCTGTTGAAGTCAGAGGAGA is higher in sensor-assay potency score (higher = more potent): -1.59 for the first, -1.53 for the second.

First: TAAACCATGTAGTTGAGGTCAA
Second: TTTTTCTAGACGGCAGGTCAGG
The sensor-assay potency score (higher = more potent) of the first is higher: 0.434 for the first, -1.01 for the second.
